Assay outcomes: PubChem BioAssay, National Center for Advancing Translational Sciences (NCATS)
Pf growth 48h: Primary qHTS for delayed death inhibitors of the malarial parasite plastid, 48 hour incubation. hit rate 5.9% among 310,000. Potency, µM (series often up to 28.7 µM), for the others: at the top dose activity change, negative = inhibition, most hits filed as inhibitors. P. falciparum luciferase growth in erythrocytes, 48 h; note: potency is the fitted concentration of half-maximal effect; % is set by controls: 0 for no effect and ±100 for the full control effect
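Cell-based growth assay: transgenic P. falciparum expressing firefly luciferase, cultured in red cells within RPMI 1640 containing 0.5% w/v Albumax, 24 mM bicarbonate and gentamycin. A drop in luciferase activity indicates inhibition.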
CHX counter: Cycloheximide Counterscreen for Small Molecule Inhibitors of Shiga Toxin | max response, % | hit rate 12% among 300,000 | AID 2314, 2010 | cell reporter, cycloheximide protein synthesis inhibition counterscreen; in the data active = max response mostly above about 13%, no sharp cut-off; inactive = mostly below about 14%; note: read at 38.3 µM for the half of the compounds with a filed dose; 0% is about no effect
HCMV inh: qHTS Assay for inhibitors of the human cytomegalovirus (HCMV); HFF cells, HCMV-luciferase reporter, 72 h; active compounds read low; activity change, negative = inhibition, % at 57.5 µM; hit rate 4.5% among 410,000; in the data active = activity change below about -60%; inconclusive = no clear call, values can overlap the other calls; inactive = above about -39%; note: % is set by controls: 0 for no effect and ±100 for the full control effect
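Steps: HFFs plated, 16 h 37C; compounds added; HCMV-luciferase added to MOI 1 PFU/cell; 72 h 37C; OneGlo reagent, 5 min room temperature; luminescence read, normalized to controls.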
Shiga toxin inh: A qHTS for Small Molecule Inhibitors of Shiga Toxin; Vero cells, Shiga toxin protein synthesis inhibition reporter; inhibition, % at 38.7 µM; hit rate 9.2% among 290,000; AID 2315, 2010; in the data active = inhibition mostly above about 28%, no sharp cut-off; inactive = mostly below about 43%; note: 0% is about no effect
Pf growth 96h: Primary qHTS for delayed death inhibitors of the malarial parasite plastid, 96 hour incubation. P. falciparum luciferase reporter growth, 96 h. Potency, µM (series often up to 28.7 µM), without a hit: at the top dose activity change, negative = inhibition, actives largely listed as inhibitors. hit rate 6.9% among 320,000. AID 504834, 2011; note: potency is the fitted concentration of half-maximal effect; % is set by controls: 0 for no effect and ±100 for the full control effect
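Infected RBCs, 2% Hct / 0.05% parasitemia final; luciferase-reporter P. falciparum; cpd 96 h, 37 C, 5% CO2; luciferase detection reagent; luminescence.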
* = called active by the depositor; i = inactive; u = inconclusive; x = not tested or not shown; [ ] = dose if it differs, or a comment. Hits are enriched below; roughly 20% of the tested compounds scored in any of these assays. Unless noted, calls come from the whole dose curve; as a rule, active = well fitted inhibition curve with a large enough effect; inconclusive = small, poorly fitted or top-dose-only effect, or another doubt; inactive = no such curve, though single readings can be large or run the other way.

SMILES	Pf growth 48h	CHX counter	HCMV inh	Shiga toxin inh	Pf growth 96h
COc1ccc(NC(=O)c2c(-c3ccccc3)c(-c3ccccc3)nn(C)c2=O)c(OC)c1	x	x	-8	x	x
CN(C)c1cccc(C(=O)OC(C(=O)Nc2ccc(Cl)cc2C(F)(F)F)c2ccccc2)c1 (centres undefined)	u	0	-63*	-9	12µM*
COc1ccc2nc(Nc3sc4c(c3C(N)=O)CCCC4)sc2c1	-19%	42*	15	59*	u
Cn1sc(=O)n(Cc2ccccc2)c1=O	x	-10	x	-9	x
COc1ccc(C(CC(=O)Nc2ccccn2)N2Cc3ccccc3C2=O)cc1 (centres undefined)	11%	30*	-12	88*	12%
CN(C)c1ccc(C(C(=O)NCc2ccccc2)N(Cc2cccnc2)C(=O)c2snc(C(N)=O)c2N)cc1 (centres undefined)	u	-3	-1	-17	13µM*
Cc1cccc(NC(=O)CSc2cc(C)c3ccccc3n2)c1	x	x	-74*	x	x
CCOC(=O)Nc1cccc(C(=O)O)c1	23%	14*	47	31*	x
O=C(NCC(=O)N1CCN(c2ccccc2O)CC1)c1ccc2c(c1)OCO2	u	6	1	-4	94%
Cc1cccc(CNC(=O)c2ccc3nc(Cc4ccccc4F)oc3c2)n1	-22%	58*	97	111*	-2%
CC(=O)Nc1ccc(S(=O)(=O)Nc2nc3ccc(C)cc3s2)cc1	30%	-4	43	-7	26%
O=C(Nn1c(-c2ccccc2)nc2ccccc2c1=O)c1cccs1	14%	3	-19	7	-22%
CC(C)C1Cc2c(sc(NC(=S)NC(=O)c3ccccc3)c2C#N)CO1 (centres undefined)	8%	-4	15	-7	0%
Clc1cccc(Cl)c1CSc1nnc(-c2ccncc2)s1	2.6µM*	-2	106	15	2.1µM*
O=C(Nc1ccc(N2CCOCC2)c(Cl)c1)c1ccc(Cl)cc1	0%	32*	u	52*	10%
Cc1ccnc(NS(=O)(=O)c2ccc(NC(=O)C3C4C=CC(C4)C3C(=O)O)cc2)n1 (centres undefined)	27%	-2	-13	-7	u
O=C(NCc1ccccc1)c1c2c(nc3ccccc13)C(=O)N(C1CCCCC1)C2	x	x	19	x	x
COc1ccccc1-c1c(C)nn2c(N3CCCCCC3)cc(C)nc12	10µM*	2	-96*	-4	9.3µM*
COc1cc(/C=N/NC(=O)c2ccccn2)ccc1OC(=O)c1ccccc1Br	44%	43*	u	71*	2.1µM*
COC(=O)[C@]1(C#N)[C@@H](c2ccccc2)C(=O)N(Cc2ccc(Cl)cc2)[C@@H]1c1ccc(OC)cc1	x	x	-30	x	x
O=c1c2c3nc4ccccc4nc3n(-c3ccc4c(c3)OCCO4)c2ncn1C1CCCC1	8.3µM*	-2	-77*	29	x
COc1cccc(OCc2cc(C3Nc4ccccc4C(=O)N3Cc3ccco3)ccc2OC)c1 (centres undefined)	8.3µM*	8	-21	14	-7%
CCC1CCCCN1S(=O)(=O)c1ccc(S(=O)(=O)N(Cc2ccccn2)CC2CCCO2)cc1 (centres undefined)	-28%	-1	-23	-14	17%
O=S(=O)(Nc1ccc(N2CCCCC2)cc1)c1ccccc1F	u	16*	-19	36	u
Cc1snc(SCC(=O)c2ccc(F)cc2)c1C#N	i	34*	23	105*	300%
SMILES	Pf growth 48h	CHX counter	HCMV inh	Shiga toxin inh	Pf growth 96h
COc1ccc(-c2cn3cc(C)ccc3n2)cc1Br	159%	40*	194	59*	-6%
CCOc1ccc(N2C(=O)CC(NCCNc3ccc([N+](=O)[O-])cn3)C2=O)cc1 (centres undefined)	3%	-4	54	-2	0.83µM*
COc1ccc(/C=N/OCC(=O)NC(c2ccccc2)c2ccccc2)cc1OC	9.3µM*	10	-66*	2	8.3µM*
O=C(CNC(=O)c1cccs1)NC1=NCCS1	133%	42*	5	21*	35%
Cc1oc(-c2cccc(Cl)c2)nc1CN1CCCC(C(=O)NCCCN2CCOCC2)C1 (centres undefined)	12µM*	-1	7	-7	67%
Cc1ccc(NC=C(S(=O)(=O)c2ccccc2)S(=O)(=O)c2ccccc2)cc1	u	7	2	10	-29%
Cc1ccc(SC(C)C(=O)N2CCN(c3ccccc3)CC2)cc1 (centres undefined)	27%	4	75	9	8.3µM*
O=C(Nc1ccc2ccccc2c1)C(c1ccccc1)n1c(=O)c(-c2cc3ccccc3[nH]2)nc2ccccc21 (centres undefined)	x	x	46	x	x
C=CCNCCCCOc1ccc(OCC)cc1	x	-3	40	-10	-16%
Cc1ccc(S(=O)(=O)N2CCOCC2)cc1C(=O)Nc1ccc(-c2cn3ccsc3n2)cc1	9.3µM*	20*	-16	18	-11%
CCOC(=O)c1ccc(Oc2nc(NC)nc(OC)n2)cc1	13µM*	-1	-2	-3	1%
COc1cc(O)oc1C=Nc1ccc(C(=O)O)cc1	u	-3	-6	3	24%
CCc1ccc(N(C(=O)C(F)(F)F)C(C(=O)NC2CCCCC2)c2ccncc2)cc1 (centres undefined)	13µM*	-2	-17	-1	2.6µM*
CCN1C(=O)[C@@H]2Cc3c([nH]c4ccccc34)C(c3cc(OC)c(OC)c(OC)c3)N2C1=S (some centres undefined)	u	-3	49	-7	u
CCn1c(SCC(=O)NC2CCCC2)nnc1-c1ccncc1	6%	-5	2	-8	1%
CC1=NOC(=O)/C1=C/c1ccc(-c2ccc(Cl)cc2)o1	x	-4	x	-5	4%
COC(=O)C(C)N1C(=O)S/C(=C/c2cc(C)n(-c3ccccn3)c2C)C1=O (centres undefined)	x	50*	23	57	2%
CCOC(=O)C(CC)/C(C)=N\NC(=O)c1ccccc1O (centres undefined)	-18%	18*	-90*	33*	31%
O=C(CSc1nc(-c2ccc(F)cc2)cs1)N1CCc2ccccc21	34%	-4	5	-19	-1%
CC1(C(=O)NCc2ccc3c(c2)OCO3)CCN1C(=O)Cc1ccc(Cl)cc1Cl (centres undefined)	x	x	-9	x	x
C=CCn1c(O)c(C(C)=Nc2cccc(C(F)(F)F)c2)c(=O)[nH]c1=O	5%	-3	10	-14	4%
O=C1N(Cc2cccc(Cl)c2)C[C@@H]2C[C@@H](c3cccn3-c3ccccn3)N3CCC[C@@]123	12µM*	1	-34	5	u
CCOC(=O)c1c(-c2ccccc2)oc2ccc(O)cc12	51%	-4	-1	x	65%
Cc1sc(NC(=O)c2ccccc2)c(C(c2ccc(Cl)cc2)N2CCN(CCO)CC2)c1C (centres undefined)	8.3µM*	3	3	18	8.3µM*
CCOC(=O)c1ccc(NC(=O)CCc2nc(-c3ccccc3Cl)no2)cc1	-11%	0	-33	23	-1%[5.75 µM]
SMILES	Pf growth 48h	CHX counter	HCMV inh	Shiga toxin inh	Pf growth 96h
COc1ccccc1NC(=O)NC1CCCCCCC1	-28%	14	u	35	12µM*
O=c1c(-c2cc3ccccc3[nH]2)nc2ccccc2n1C(CCc1ccccc1)c1nc2ccccc2[nH]1 (centres undefined)	x	x	48	x	x
Nc1n[nH]c(-c2ccccc2)n1	0%	6	13	62	u
CCCCC(=O)N(C)c1c(CC)nc2c(OCCOc3ccccc3)cccn12	x	x	-12	x	x
CC(C)C1C(=O)CC(c2ccccc2)NC1c1ccccc1 (centres undefined)	-28%	-1	-8	-9	1.2µM*
CN(C)c1ccc(/C=N/N2CCN(Cc3ccccc3Cl)CC2)cc1	5%	1	-3	7	-2%
